Results taken from PubChem BioAssay AID1508622 (National Center for Advancing Translational Sciences (NCATS), 2021).
The source made the active and inactive calls. Where a call stands in place of a potency, no number is given. Calls follow the shape of the dose curve; as a rule, active = well fitted activation curve with a large enough effect; inconclusive = small, poorly fitted or top-dose-only effect; inactive = no such curve, though single readings can be large or run the other way.

Test: Confirmatory qHTS for Identification of Small Molecule Activators of Huntingtin-Antisense Promoter Activity
Conditions: HEK293 HTT-AS promoter firefly luciferase reporter, 24 h; series mostly up to 57.5 µM
Summary of the method: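 Plated reporter HEK293 cells (24 h) received library compounds at up to 57.5 uM final or 50 uM PTC124, incubated 24 h at 37C; firefly luciferase luminescence was then recorded with Dual-Glo reagent.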
Potency is read from the fitted curve at half-maximal effect.

| SMILES | Potency |
| --- | --- |
| COc1cccc(CNC(=O)c2cc3c(-c4ccccc4F)nn(C)c3s2)c1 | inactive |
| Cc1cc(C)c(NS(=O)(=O)c2ccc(-c3cnc(C4CC4)o3)cc2)c(C)c1 | inactive |
| Cc1nnc(N2CCC(C(=O)NCCc3ccccc3Cl)CC2)c2nn(-c3ccccc3)c(C)c12 | inactive |
| CCCOc1ccc(C(=O)Nc2ccc(-c3cc4ccccc4oc3=O)c(C)c2)cc1 | inactive |
| CN(C)c1ccc(Nc2nc(N)n(C(=O)c3c(F)cccc3F)n2)cc1 | 30.1 µM (active) |
| COc1ccc(NC(=O)c2ccc(-c3nc(CSc4ccccc4)c(C)o3)cc2)cc1OC | inactive |
| COc1ccc2sc(N(Cc3cccnc3)C(=O)c3cccs3)nc2c1 | inactive |
| O=C(NCCCN1CCN(c2ccccc2)CC1)c1ccc2nc(CCc3ccccc3)oc2c1 | inactive |
| Cc1ccc(-c2c(C)n3c4c(=O)n(C)c(=O)n(C)c4nc3n2CCO)cc1 | inactive |
| COc1ccc(NC(=O)Cn2c(=O)oc3cc(S(=O)(=O)N4CCCCCC4)ccc32)cc1OC | inactive |
| O=C(CSc1nc(-c2ccc(F)cc2)[nH]c1-c1ccc(F)cc1)Nc1ccc2c(c1)OCCO2 | inactive |
| CCCOc1ccc(C2c3c(-c4ccccc4O)n[nH]c3C(=O)N2CCCOCC)cc1OCC (centres undefined) | inactive |
| O=C(NCc1cccnc1)C(=O)NCC(c1cccnc1)N1CCN(c2ccccc2F)CC1 (centres undefined) | inactive |
| CCOC(=O)c1ccc(C#Cc2ccc3c(c2)C(C)(C)CCS3)nc1 | inactive |
| CCCCOc1cccc(C(=O)N(Cc2ccc(C)o2)c2ccccn2)c1 | inactive |
| Cc1ccc(NC(=O)C2CCN(S(=O)(=O)c3ccc4[nH]c5c(c4c3)CCCCC5)CC2)cc1 | inactive |
| COc1ccc(-c2nc(N3CCOCC3)c3sc(CN(C)c4ncc(C(=O)NO)cn4)cc3n2)cn1 | inactive |
| Cc1ccc(CNS(=O)(=O)c2ccc(N3CCCCS3(=O)=O)cc2)cc1 | inactive |
| Fc1ccc(-c2csc(=Nc3cccc(C(F)(F)F)c3)n2Cc2ccc3c(c2)OCO3)cc1 | inactive |
| CN(C)c1ccc(C(=O)NCCCCCCC(=O)NO)cc1 | 30.1 µM (active) |

| SMILES | Potency |
| --- | --- |
| CCc1ccc(CNC(=O)c2ccc3nc(SCc4ccc(F)cc4)n(C)c3c2)cc1 | inactive |
| COc1ccc(C2=CC(c3ccccc3Cl)n3nc(-c4ccc(Cl)cc4)nc3N2)cc1 (centres undefined) | inactive |
| O=C(Cn1cc(S(=O)(=O)Cc2ccccc2Cl)c2ccccc21)Nc1cccc(C(F)(F)F)c1 | inactive |
| COc1ccc(C2C=C(c3ccc(Br)cc3)Nc3nnnn32)c(OC)c1 (centres undefined) | inactive |
| Cc1cccc(C(=O)Nc2nc(-c3nnn(-c4cc(F)ccc4F)c3C)ns2)c1 | inactive |
| CCOc1ccc(CCNc2ncnc3onc(C)c23)cc1OCC | inactive |
| CN(C)c1ccc(C(=C2C=CC(=[N+](C)C)C=C2)c2ccc(N(C)C)cc2)cc1 | inactive |
| COc1ccc(C(=O)Nc2cccc(-c3cn4ccsc4n3)c2)c(OC)c1 | 13.5 µM (active) |
| COc1ccc2sc(N(Cc3cccnc3)C(=O)c3ccc4c(c3)OCCO4)nc2c1 | inactive |
| Cc1ccc(N2CCN(C(=O)c3nn(C)c4c3CS(=O)(=O)c3ccccc3-4)CC2)c(C)c1 | inactive |
| Cc1ccc(NC(=O)c2ccc(C)c(S(=O)(=O)N3CCCCCC3)c2)cc1 | inactive |
| COc1ccc(C)cc1NC(=O)Cn1c(=O)cc(C)c2c(C)nn(C)c21 | inactive |
| CCc1ccc(NC(=O)c2ccc(F)c(S(=O)(=O)N3CCN(c4cc(C)ccc4C)CC3)c2)cc1 | inactive |
| O=C(Cn1cc(S(=O)(=O)Cc2ccccc2F)c2ccccc21)Nc1ccc(F)c(Cl)c1 | inactive |
| COc1ccc2c(c1)CCc1c(C(=O)Nc3c(C)nn(Cc4ccccc4C)c3C)noc1-2 | inactive |
| Fc1ccc(N2CCN(c3ncnc4c3nc3n4CCCCC3)CC2)cc1 | inactive |
| Cc1ccccc1Nc1c(-c2cccnc2)nc2cccc(C)n12 | inactive |
| Cc1ccc(-c2[nH]c3ccccc3c2SCCNC(=O)c2ccc(S(=O)(=O)N(C)C)cc2)cc1 | inactive |
| CCOC(=O)c1ccc(CN(Cc2ccc(C)cc2)S(=O)(=O)c2ccc(NC(C)=O)cc2)cc1 | inactive |
